Source: PubChem
This is a sample that favours compounds with a hit; in the whole collection about 9.4% have one here.
IMPase Li cell = membrane-permeable IMPase blocker, potentiated with lithium; 210,000 tested, 0.35% active; CHO-M1 cells, IP1 TR-FRET (IP-One), carbachol + lithium; Potency, µM (titrated, usually from 59.4 µM), most hits filed as inhibitors; AID 1457;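 also: IP1 builds up when IMPase is blocked and the TR-FRET signal falls; nearly all actives have a fitted effect of over 50% in size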
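IP1 accumulation measured by competitive TR-FRET in lysed CHO-M1 cells after 30 min compound exposure at 37C, with a small lithium addition to potentiate weak responses. Hill-equation AC50 from ratio and donor-channel data.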
IMPase inh = cell-permeable inhibitors of inositol monophosphatase (IMPase). CHO-M1 cells, IP1 accumulation, HTRF TR-FRET ratio. inhibition (IP1 accumulation), % at 46.1 µM. 120,000 tested, under 10 active. AID 901; active = well fitted curve in the direction sought with a large enough effect in the signal ratio, not every such curve was filed as active; inconclusive = small, poorly fitted or top-dose-only effect, or a change in a side signal; inactive = no such curve, though single readings can be large or run the other way; the % refers to the signal ratio;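 also: cells stimulated with carbachol in lithium chloride buffer; higher means more IMPase inhibition seen as more IP1 and lower FRET ratio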
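The IP-One HTRF competitive assay in carbachol-stimulated CHO-M1 cells quantifies cellular IP1. Compounds spanned up to 46 uM final, and activity is expressed as AC50 from concentration-response fits of the ratio and donor data.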
HPGD inh = HPGD (human) dehydrogenase inhibition. P15428. purified HPGD, NADH fluorescence kinetic, PGE2 substrate. Potency, µM, actives largely listed as inhibitors. 150,000 tested, 4.3% active. AID 894; active = well fitted inhibition curve with a large enough effect, not every such curve was filed as active; inconclusive = small, poorly fitted or top-dose-only effect, or another doubt; inactive = no such curve, though single readings can be large or run the other way
Target sequence (P15428 whole entry, looked up): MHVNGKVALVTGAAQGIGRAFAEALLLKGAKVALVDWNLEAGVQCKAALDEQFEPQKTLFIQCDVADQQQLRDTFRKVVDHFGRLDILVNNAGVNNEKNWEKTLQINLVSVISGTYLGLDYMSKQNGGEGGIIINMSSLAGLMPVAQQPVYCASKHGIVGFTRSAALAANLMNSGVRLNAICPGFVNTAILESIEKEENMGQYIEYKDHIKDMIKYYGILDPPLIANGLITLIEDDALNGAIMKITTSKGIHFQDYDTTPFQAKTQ
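NADH formation kinetics: reaction with 30 uM PGE2 and 1 mM NAD+ (final), 20 nM enzyme, Tris-HCl pH 8 with Tween 20, after 15 min compound preincubation at room temperature. Fluorescence change, last versus first of five reads.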
ALDH1A1 block = ALDH1A1 (human) enzyme inhibition; Purified ALDH1A1, NADH fluorescence, propionaldehyde substrate; Potency, µM (titrated, usually from 75.3 µM), hits mostly inhibitors; 220,000 tested, 7.3% active; AID 1030; active = well fitted inhibition curve with a large enough effect, not every such curve was filed as active; inconclusive = small, poorly fitted or top-dose-only effect, or another doubt; inactive = no such curve, though single readings can be large or run the other way
Target sequence (P00352 whole entry, looked up): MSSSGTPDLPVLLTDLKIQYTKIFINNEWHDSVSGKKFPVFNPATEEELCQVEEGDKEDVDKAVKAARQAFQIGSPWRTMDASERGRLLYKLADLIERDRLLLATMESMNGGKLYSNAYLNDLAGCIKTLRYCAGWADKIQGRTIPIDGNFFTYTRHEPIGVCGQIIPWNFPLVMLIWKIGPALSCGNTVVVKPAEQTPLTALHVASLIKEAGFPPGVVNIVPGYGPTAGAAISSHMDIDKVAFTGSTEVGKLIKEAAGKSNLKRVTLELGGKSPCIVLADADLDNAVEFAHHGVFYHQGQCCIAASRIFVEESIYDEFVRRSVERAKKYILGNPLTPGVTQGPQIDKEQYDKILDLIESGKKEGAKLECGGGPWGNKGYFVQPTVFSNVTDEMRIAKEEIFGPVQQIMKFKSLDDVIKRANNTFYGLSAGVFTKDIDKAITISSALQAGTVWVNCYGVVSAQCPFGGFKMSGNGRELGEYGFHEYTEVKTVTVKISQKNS
HttQ103 aggreg = reduces HttQ103-GFP aggregates in PC12 cells; AID 1688; 220,000 tested, 1.1% active; PC12 HttQ103-GFP aggregates, Acumen cytometry, 40 h; Potency, µM (series often up to 46.1 µM), hits mostly inhibitors; also: nearly all actives have a fitted effect of over 60% in size
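Inducible Q103 Huntingtin exon 1–GFP PC12 line, 1500 cells/well in phenol red free DMEM with 5% equine and 5% calf serum. Tebufenozide 100 nM induced expression; compounds titrated; aggregates quantified by cytometry.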
HTT cytoprotect = Huntington cell model cytoprotection by ATP luminescence | PC12 HTT-Q103 induced, cytoprotection, ATP luminescence, 40 h | Potency, µM (top dose mostly 56.4 µM), usual class: activators | 230,000 tested, 0.14% active; also: nearly all actives have a fitted effect of over 45% in size
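Rat PC12, Q103 Htt exon1-GFP fusion, ecdysone promoter; tebufenozide inducer 100 nM final; compound titration; qHTS, 1500 cells/well; ATPlite luminescent read.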
Hits are given with their value; . = inactive; ? = inconclusive; / = not tested or not shown; [ ] = remark or other dose. Unless noted, calls follow the shape of the dose curve; as a rule, active = well fitted curve in the direction sought with a large enough effect; inconclusive = small, poorly fitted or top-dose-only effect, or another doubt; inactive = no such curve, though single readings can be large; an effect the other way counts as inactive or inconclusive.

SMILES	IMPase Li cell	IMPase inh	HPGD inh	ALDH1A1 block	HttQ103 aggreg	HTT cytoprotect
Cc1ccc(C2CC(=O)NC(SCc3ccccc3)=C2C#N)o1 (centres undefined)	.	.	22µM	.	.	.
CCOc1cc(CNc2ccc(N3CCCC3)cc2)cc(Cl)c1OC	.	/	.	32µM	.	/
Cc1nn(-c2nnc(NCc3ccccc3)nn2)c(C)c1Br	.	/	14µM	28µM	?	/
COc1ccc(N(C(=O)COc2ccc(Br)cc2)S(=O)(=O)c2ccc(C)cc2)cc1	/	.	/	/	/	/
COC(=O)c1ccc(COC(=O)c2ccc(N(C)C)cc2)cc1	.	.	?	25µM	.	.
O=C1C=CC(=Nc2cccc3c(N=C4C=CC(=O)O4)cccc23)O1	.	/	?	?	/	.[10 µM]
O=C(NNC(=O)c1ccccc1Br)c1ccccc1Cl	.	/	/	.	.	.
COc1ccc(NC(=S)c2ccncc2)cc1	.	/	.	.	.	.[10 µM]
CCN(CC)c1ccc2cc(-c3nnc(-c4ccncc4)o3)c(=O)oc2c1	.	.	?	?	2.51µM	.[10 µM]
Fc1ccc(NC(=S)NC2CCN(Cc3ccccc3)CC2)cc1	.	/	/	14µM	.[9.22 µM]	.[10 µM]
O=C1CC(N2CCC(c3nc4ccccc4o3)CC2)C(=O)N1c1cc(Cl)cc(Cl)c1 (centres undefined)	.	.	.	4µM	.[9.22 µM]	.
Cc1ccc(C)c(N2CCN(C(=O)c3cc4cc5ccc(C)cc5nc4s3)CC2)c1	/	.	/	/	/	/
CC(C)c1ccc(-n2c(-c3ccccc3)c[n+]3c2CCc2ccccc2-3)cc1	.	/	/	?	1.58µM	.[10 µM]
CCCN1C(=O)/C(=C/c2ccc(OCC(=O)OCC)cc2)NC1=S	.	/	/	1µM	.	.
N#C/C(C(=O)N1CCCCC1)=C1/N=C(N)c2ccccc21	.	/	14.1µM	?	.	.[10 µM]
CC(C)=CCn1cnc2c1c(=O)n(C)c(=O)n2C	.	/	.	.	/	.
Cc1cc2ccccc2n1CCNC(=O)c1ccc(S(=O)(=O)N2CCOCC2)cc1	.	.	.	10µM	?	.
COc1ccc(C(CNC(=O)c2ccc(S(=O)(=O)N(C)C)cc2)N(C)C)cc1 (centres undefined)	.	/	/	?	.	.
CN(C(=O)COc1ccccc1C(=O)NCCOc1ccccc1)c1ccccc1	.	/	.	.	?	/
CCCCN(CCCC)C1=C(C(=O)c2ccccc2)N(C)S(=O)(=O)c2ccccc21	/	.	/	/	/	/
N#Cc1nc(Cc2ccccc2)oc1NCc1ccccc1	.	.	14µM	.	.	.[10 µM]
CCS(=O)(=O)CCSc1nc2ccccc2o1	.	.	.	.	.	.
CC1(C)CC(=O)C=C(N=CC2=C(O)CC(C)(C)CC2=O)C1	.	.	.	8.91µM	.	.
COC(CNC(=O)c1ccc(N2CCc3ccccc32)c([N+](=O)[O-])c1)OC	.	.	.	?	11µM	.[10 µM]
COc1cccc(C2Nc3ccccc3-c3nnc(SCc4ccccc4)nc3O2)c1OC (centres undefined)	/	.	/	/	/	/
SMILES	IMPase Li cell	IMPase inh	HPGD inh	ALDH1A1 block	HttQ103 aggreg	HTT cytoprotect
CC(=O)C1=C(C)NC(=S)NC1c1cc([N+](=O)[O-])ccc1O (centres undefined)	/	/	/	/	.[9.22 µM]	.[10 µM]
O=C(NCc1ccccc1)C1COc2ccccc2O1 (centres undefined)	.	.	11µM	.	?	/
CC(=O)c1ccc2c3c(ccc(O)c13)CC2	.	.	14.1µM	?	.	.[10 µM]
Cc1nc(NCc2ccccc2)c2nc(-c3ccccc3)n(CCCN3CCCCC3C)c2n1 (centres undefined)	.	/	?	?	/	.
CCCCCN1C(C(=O)c2ccccc2)=C(NC(=O)c2ccc(C)cc2)c2ccccc2S1(=O)=O	/	.	/	/	/	/
N#Cc1ccc(NCC(=O)Nc2ccc3c(c2)OCCO3)cc1	.	/	/	13µM	.	.[10 µM]
COc1ccc(OCc2nnc(SCC(=O)N3CCOCC3)o2)cc1	.	/	/	.	.[9.22 µM]	.[10 µM]
Cc1ccc(NC(=S)C2=C(O)c3sccc3N(C)S2(=O)=O)cc1	.	.	?	7.9µM	?	.
NC(=O)c1c(/N=C/c2cccnc2)sc2c1CCCC2	/	/	/	/	.[9.22 µM]	.[10 µM]
COc1ccc(-n2nnnc2SCC(=O)N2CCCc3ccccc32)cc1OC	.	.	.	25.1µM	.	.[1.9 µM]
O=C(c1ccc(N2CCCCC2)c([N+](=O)[O-])c1)N1CCOCC1	.	.	.	.	.	.
O=C(O)c1ccc(SSc2ccc(C(=O)O)cn2)nc1	.	/	4µM	?	/	.[10 µM]
COc1ccc(-n2c(-c3ccc(Br)cc3)c[n+]3c2CCc2ccccc2-3)cc1	.	/	.	.	12.6µM	.[10 µM]
O=C(Nc1nc(-c2ccco2)c(-c2ccco2)s1)C1CC(=O)N(c2ccc3c(c2)OCCO3)C1 (centres undefined)	.	.	?	1.12µM	.	.[10 µM]
Cc1cc(C(=O)COC(=O)c2ccco2)c(C)n1Cc1ccco1	.	/	/	?	.	.
Cn1c(SCC(=O)N2CCCc3ccccc32)nnc1-c1cccs1	.	.	.	.	.	.
CCN(CC)S(=O)(=O)c1ccc(/C(O)=C(\C#N)c2nc3ccccc3n2C)cc1	.	.	.	20µM	.	.[10 µM]
CC(C)(C)OC(=O)N1CCC[C@H]1c1nnc(SC/C=C/c2ccccc2)o1	/	.	/	22µM	.	.[0.074 µM]
CCCC[C@@H]1C[C@H]1C(NC(=O)c1cccnc1)c1ccc(Cl)cc1 (some centres undefined)	.	/	.	.	/	.
COc1ccc(C(=O)n2cc(C(=O)c3cc(C)ccc3O)cn2)cc1	.	/	.	0.4µM	32µM	.[10 µM]
COc1ccc2oc(-c3ccc(NC(=O)c4ccc(Cl)cc4Cl)cc3)nc2c1	/	.	/	/	/	/
Clc1ccccc1C(Nc1cnccn1)Nc1cnccn1	.	/	?	.[13.5 µM]	/	.[10 µM]
CCOC(=O)c1ccc(NC(=S)NNC(=O)C2(C)CC2(Cl)Cl)cc1 (centres undefined)	.	.	28µM	10µM	?	.[10 µM]
COc1cccc(C2/C(=C(\O)c3ccc(OC)c(OC)c3)C(=O)C(=O)N2c2cc(C)on2)c1 (centres undefined)	10µM	?	.	.	.	.
CC1(C)N=C(N)N=C(N)N1c1cccc(CSc2ccccc2)c1	.	/	.	.[13.5 µM]	/	.[10 µM]
O=C(COC(=O)Cc1cn2ccsc2n1)NC12CC3CC(CC(C3)C1)C2	.	.	.	.	.	.[10 µM]
CCCCCCCCC[n+]1cccc2c3ccccc3ccc21	.	.	?	?	2.5µM	.
NC(=S)N/N=C\c1ccc(-c2cccc(Cl)c2Cl)o1	.	.	?	32µM	.	?
